PubChem BioAssay AID485346 (Sanford-Burnham Center for Chemical Genomics, 2010)
The campaign covered roughly 330,000 compounds. About 10,000 (3%) were called active.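 Rule for the calls: active = inhibition of at least 50% at 8 µM in the primary screen; inactive = the rest.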 The list comes from a sample in which actives are over-represented; it also holds similar structures and randomly drawn compounds.

Molecular target: Protein Mdm4 (Homo sapiens) + E3 ubiquitin-protein ligase Mdm2 (Homo sapiens) (UniProt O15151+Q00987)
Experiment: disruptors of Mdm2/MdmX RING complex – cell-based, luminescence, split luciferase, SaOS-2, uHTS, primary screen (AID 485346)
Settings: SaOS-2 split-luciferase Mdm2/MdmX complementation, at 8 µM, stronger effect = higher value

Chain of Protein Mdm4 (Homo sapiens) + E3 ubiquitin-protein ligase Mdm2 (Homo sapiens) (O15151 whole entry, looked up): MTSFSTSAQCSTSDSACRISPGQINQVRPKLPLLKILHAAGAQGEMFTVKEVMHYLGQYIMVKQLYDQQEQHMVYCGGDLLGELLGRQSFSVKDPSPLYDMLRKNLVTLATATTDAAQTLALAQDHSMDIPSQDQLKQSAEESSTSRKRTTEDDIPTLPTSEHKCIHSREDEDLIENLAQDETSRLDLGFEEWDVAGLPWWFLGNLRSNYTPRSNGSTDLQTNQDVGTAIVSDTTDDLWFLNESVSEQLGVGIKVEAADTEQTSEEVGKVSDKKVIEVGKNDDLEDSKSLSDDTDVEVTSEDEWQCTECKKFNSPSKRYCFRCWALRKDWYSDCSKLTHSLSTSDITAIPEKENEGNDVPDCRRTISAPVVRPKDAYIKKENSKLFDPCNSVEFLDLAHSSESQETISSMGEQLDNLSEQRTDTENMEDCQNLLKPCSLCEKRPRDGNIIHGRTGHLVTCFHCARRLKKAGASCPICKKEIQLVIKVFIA
Chain of Protein Mdm4 (Homo sapiens) + E3 ubiquitin-protein ligase Mdm2 (Homo sapiens) (Q00987 whole entry, looked up): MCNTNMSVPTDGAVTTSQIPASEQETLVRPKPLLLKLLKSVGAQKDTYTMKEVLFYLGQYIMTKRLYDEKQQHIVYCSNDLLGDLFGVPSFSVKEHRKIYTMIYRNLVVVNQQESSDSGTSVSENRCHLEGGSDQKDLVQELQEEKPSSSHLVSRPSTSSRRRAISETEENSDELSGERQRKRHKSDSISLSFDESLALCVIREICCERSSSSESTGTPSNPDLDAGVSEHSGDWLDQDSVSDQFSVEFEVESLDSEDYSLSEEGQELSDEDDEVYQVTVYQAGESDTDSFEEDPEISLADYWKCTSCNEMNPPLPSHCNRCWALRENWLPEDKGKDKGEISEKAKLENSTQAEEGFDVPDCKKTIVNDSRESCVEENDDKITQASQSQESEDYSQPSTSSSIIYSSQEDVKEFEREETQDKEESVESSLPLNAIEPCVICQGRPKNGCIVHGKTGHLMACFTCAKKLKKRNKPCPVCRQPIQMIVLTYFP

inhibition, active:
C=CCn1c(C)cc(C(=O)CN2C(=O)c3ccccc3C2=O)c1C 68%
O=C(Nc1ccncc1)c1c(F)cccc1F 52.1%
Cc1c(NC(=O)CSc2cccc3cccnc23)c(=O)n(-c2ccccc2)n1C 65.2%
COc1cc(NC(=O)c2cncc(-c3ccc(C#N)cc3)c2)cc(C(=O)Nc2cccc(C(F)(F)F)c2)c1 59.6%
O=C(Cc1csc(Nc2nc(=S)[nH]c3ccccc23)n1)NCCCN1CCN(c2cccc(Cl)c2)CC1 77.1%
Cc1ccc(-c2nn(C(C)(C)C)c3ncnc(N)c23)cc1 79%
CCCCn1c(-c2cccc(C)c2)nc2cc3[nH]c(=O)c(C(C)C)nc3cc21 55.1%
Cn1c(=O)n(C)c2cc(C(=O)Nc3ccc(Br)cc3)ccc21 56.8%
CC[C@]1(O)C[C@@H]2CN(CCc3c([nH]c4ccccc34)[C@@](C(=O)OC)(c3cc4c(cc3OC)N(C)[C@H]3[C@@](O)(C(=O)OC)[C@H](OC(C)=O)[C@]5(CC)C=CCN6CC[C@]43[C@@H]65)C2)C1 85.9%
CCN(CC)CCC(c1ccc2c(c1)OCO2)c1c(OC)cc(OC)c2c(-c3ccccc3)cc(=O)oc12 (stereo not given) 76.1%
O=C(/C(=C/c1cccc(Cl)c1)c1nc2ccccc2[nH]1)c1ccccc1 100%
COc1cccc2sc(NNC(=O)c3nc4ccccc4s3)nc12 59.4%
CCN1C(=O)/C(=C\N2CCN(c3cccc(Cl)c3)CC2)SC1=S 64.2%
COc1ccc(-c2cc(C3CCN(c4ncccc4[N+](=O)[O-])CC3)[nH]n2)cc1 56.4%
Cc1nc(N=C(N)N)nc2c(C)cccc12 75.4%
Cc1c(Cl)c([N+](=O)[O-])nn1Cc1ccc(C(=O)N/N=C\c2cc(Cl)ccc2O)o1 68.9%
Fc1ccc(CNc2nc3ccccc3n3nnnc23)cc1 54%
CCOC(=O)/C=c1\s/c(=C\c2ccc(C#N)cc2)c(=O)n1CC(=O)Nc1cccc(C)c1C 78%

inhibition, inactive:
CC(C)(C)[C@H]1C=C(C(=O)NCc2ccccc2)O[C@@H](OCc2ccc(CO)cc2)C1 29.5%
CCn1c(CNC(=O)c2cc(OC)c(OC)c(OC)c2)cc2cc(C)ccc21 18.3%
CCN(Cc1ccccc1)S(=O)(=O)c1cc2c3c(c1)CCN3C(=O)CC2 -8.54%
COC(=O)C1=C(Nc2ccc(OC)cc2)C=C(C)C(C(=O)OC)C1c1ccc(C)cc1 (stereo not given) 19.4%
COc1ccc(-c2cc3ncccc3cn2)cc1 -99.3%
COc1ccccc1-c1sc2ccccc2c1-c1ccc(C(C)=O)cc1 7.74%
COc1ccccc1N(C)C(=O)c1cc(S(=O)(=O)N2CCc3ccccc32)cn1C 14.1%
COc1ccccc1CNC(=O)COC(=O)c1cccs1 -8.99%
COc1ccc(N(C)C(=O)CCS(=O)(=O)c2cccc3nsnc23)cc1 -8.48%
CNC(=O)NC(=O)C(OC(=O)c1cccc(S(=O)(=O)N2CCCCC2)c1)c1ccccc1 (stereo not given) -21.4%
O=c1[nH]c(/C=C\c2cccc(C(F)(F)F)c2)nc(O)c1[N+](=O)[O-] -7.22%
COc1ccc(NC(=O)CSCc2ccc([N+](=O)[O-])cc2)cc1OC 22.2%
NC(=O)CSc1nnc(NC(=O)c2ccc3ccccc3c2)s1 -8.44%
CC(C)(C)NC(=O)NC(=O)CN1CCC(Cc2ccccc2)CC1 12%
Cc1cccc(C)c1NC(=O)CSc1ccc([N+](=O)[O-])cn1 7.43%
CCC(C)(C)c1ccc(Oc2ccc(NC(=O)COC(=O)C3=COCCO3)cc2)cc1 0.755%
COc1ccc(C)cc1NC(=O)c1cc(-c2ccccc2)nc2c1cnn2C(C)C 11.5%
COC(=O)c1sccc1NC(=S)Nc1ccc(C)cc1 -1.32%
Cc1ccsc1/C=N/Nc1ccc(Cl)nn1 -10.7%
CCOC(=O)CCCNC(=O)COC(=O)c1cc(Br)c(Br)s1 12%
CC(=O)Nc1ccc(C(=O)/C=C/c2ccc[nH]2)cc1 1.87%
CC1=C(C(N)=O)C(c2ccc(F)cc2)n2nc(CCCO)nc2N1 (stereo not given) 1.82%
COc1ccc(-c2c(C)cc3oc(=O)cc(-c4ccccc4)c3c2C)cc1F 2.64%
C/C=C/C=C/C(=O)OCC(=O)Nc1ccc(Cl)cc1 23.8%
Cc1[nH]c(C)c(S(=O)(=O)N2CCN(c3cccc(C(F)(F)F)c3)CC2)c1C(=O)N1CCCC1 14.7%
COc1ccccc1NC(=O)CCC(=O)OC(C)C(=O)c1ccccc1 (stereo not given) -23.8%
Clc1ccc(Cn2ncc3c(NCc4cccnc4)ncnc32)cc1 20.9%
Cc1cnc(C(=O)OCC(=O)Nc2ccc(Cl)cc2Cl)cn1 21.4%
O=C(/C=C/c1cccc([N+](=O)[O-])c1)OCC(=O)N1CCOCC1 9.38%
COCn1c(C(O)c2ccccc2)cc2ccccc21 (stereo not given) -4.01%
COc1ccc(C(=O)CCC(=O)Nc2cccnc2)c(OC)c1 9.02%
CN(c1ccccc1)S(=O)(=O)c1cc(C(=O)OCC(=O)N2CCN(C(=O)c3ccco3)CC2)ccc1Cl 15.6%
O=C(c1ccc2c(c1)OCO2)N1CCOCC1 3.71%
CCCc1cc(=O)[nH]c(SCC(=O)Nc2ccc(C(=O)Nc3ccccc3OC)cc2)n1 21.4%
Cc1cccc(C)c1NC(=O)CCS(=O)(=O)c1cccc2nsnc12 -1.39%
CC(NC(=S)Nc1ccccc1)C(c1cccs1)N1CCOCC1 (stereo not given) -20.7%
CCCCCOC(=O)C1=C(C)Nc2nnnn2C1c1ccc(OC)c(OC)c1OC (stereo not given) -18%
Cc1ccc(C)c(OCCC(=O)OCC(=O)NC(=O)NCc2ccccc2)c1 6.63%
CCCCN(CC)CCCNC(=O)c1ccc(CSc2nc3ccncc3[nH]2)cc1 6.18%
COc1ccccc1NC(=O)c1cc(Cl)nc2ccccc12 -6.72%
CC(C(=O)O)N1C(=O)c2cccc3cccc1c23 (stereo not given) 14.4%
COc1ccc(O)c(C(=O)c2cnc3c(c2)c(-c2ccc(F)cc2)c(C#N)c(=O)n3C)c1 12.9%
CCOC(=O)NNC(=O)c1ccc(Cl)cc1 9.31%
CCSc1nsc(NC(=O)Nc2ccccc2OC)n1 -33.9%
Cc1c(NS(=O)(=O)c2cc(C(=O)NCCc3ccc(F)cc3)cc(Cl)c2Cl)c(=O)n(-c2ccccc2)n1C 1.11%
CCCSc1ccc([C@H]2N[C@@](Cc3ccccc3)(C(=O)OC)[C@H]3C(=O)N(C)C(=O)[C@@H]23)cc1 42.6%
Cc1ccc2[nH]c(=O)c(CN(CC3COCCO3)C(=O)Nc3ccccc3C)cc2c1 (stereo not given) 6.03%
COc1ccc(CCN2CC(C(=O)NCCN3CCNC3=O)CCC2=O)cc1 (stereo not given) 7.59%
Cc1cc(S(=O)(=O)N2CCOCC2)ccc1OCC(=O)N1CCOCC1 -24.7%
CCOC(=O)c1c(C)oc2cc(Sc3ccccc3)c(O)c(O)c12 34.7%
CC(C)[C@@H](C(=O)O)N(Cc1cccc(CN([C@H](C(=O)O)C(C)C)S(C)(=O)=O)c1)S(C)(=O)=O 9.86%
COc1ccc2c(c1)C(=C(C#N)C#N)C(=O)N2CCc1ccccc1 8.08%
CC(=O)c1ccc(S(=O)(=O)N2CCC3(CC2)OCCO3)cc1 -6.56%
Cc1ccnc(SCC(=O)Nc2cccc(S(=O)(=O)N3CCOCC3)c2)n1 15.8%
Cn1c(=O)n(Cc2ccco2)c(=N)c2c3c(sc21)CCCC3 15.6%
CC(C)C(=O)Nc1cccc(C(=O)Nc2ccc3c(c2)OCO3)c1 -105%
O=c1[nH]nc(SCCS(=O)(=O)c2ccc(F)cc2)n1-c1ccccc1C(F)(F)F 25.1%
CCC1CCC2(CC1)NC(=O)N(CC(=O)Nc1ccc(OC)cc1)C2=O (stereo not given) 18.6%
Cc1ccc(C)c(NS(=O)(=O)c2c(C)[nH]c(C)c2C(=O)N2CCCCC2)c1 -0.656%
COc1ccc(N2CC(NS(=O)(=O)c3ccc4ccccc4c3)CC2=O)cc1 (stereo not given) 4.41%
O=C(CN1C(=O)/C(=C\c2ccccc2F)SC1=S)Nc1nc2ccccc2s1 -22.4%
CC1(C)Cc2c(sc3nc(SCC(=O)NCc4ccccc4)n(-c4ccccc4)c(=O)c23)CS1 -3.67%
Cc1ccc(-c2nnn(CC(=O)N(Cc3ccco3)C(C(=O)NC(C)(C)C)c3ccncc3)n2)o1 (stereo not given) -5.12%
COc1ccc(C2=NN(c3nc4ccccc4s3)C(=O)C2)cc1 1.88%
COCCCNC(=S)NCCNc1nc2cc(C)c(C)cc2cc1C#N -28.9%
CC[C@]1(C(=O)OC)[C@H]2C(=O)N(C)C(=O)[C@H]2[C@H]2CN(C)C(=NCc3ccccc3)N21 15.5%
Oc1[nH]c2ccc(Br)cc2c1N=Nc1nn[nH]n1 13.6%
COc1ccccc1NC(=O)c1c(Br)cnn1C -30.1%
Cc1ccc(N=C2NC(=O)/C(=C/C=C/c3ccco3)S2)cc1C 7.92%
COc1ccc(C2CC(c3cccs3)=NN2c2ccccc2)cc1 (stereo not given) -32.2%
COc1ccc(Cl)cc1NC(=O)CN(C)C(=O)c1cc2ccccc2cc1OC 29.4%
CN(C)c1ccc(C=NCCc2ccc(S(N)(=O)=O)cc2)cc1 5.89%
